Here are results for 18 compounds from PubChem BioAssay (EPA / NIEHS).

SMILES strings stand for the structures. Inconclusive results are not listed. Calls of active or inactive are those of the source. Rule for the calls: active = hit-call score of the fitted dose curve at least 0.9, where 1 is the maximum; inconclusive = response in the unintended direction; inactive = score below 0.9.

The term AC50 denotes the concentration giving half of the maximal activity seen.

This test can be described thus: CCTE_Simmons_CellTiterGLO_HEK293T: Viability Assessment in CCTE's Assays for Thyroperoxidase (TPO) Inhibition, Simmons Lab (AID 2283665).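 For AC50: cells exposed to compound for 24 h before readout; actives reduce ATP signal below DMSO vehicle meaning cytotoxicity.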 In outline: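 HEK293T, 10 000 cells/well, DMEM + 1% FBS; 8-pt titration 5 nM–87.5 uM [final], 0.5% DMSO; 24 hr, 37C, 5% CO2; CellTiter-Glo luminescence; n=3 biological replicates.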
(In general: In ATP-based viability assays light output follows the ATP content of the culture.)
With `c1ccc2c(c1)Nc1ccccc1S2`, the concentration at half-maximal activity (AC50) is 9.57 µM (active). On to `CC(C)(C)c1ccc(O)cc1`, for which the AC50 was 57.4 µM (active). Turning to `Nc1cc2c3c(c1)C(c1ccccc1)=N[C@@H](NC(=O)c1cccnc1)C(=O)N3CC2`, the compound was classed as inactive. Turning to `O=S1(=O)OCC2C(CO1)C1(Cl)C(Cl)=C(Cl)C2(Cl)C1(Cl)Cl` (stereo not drawn), the AC50 is 28.5 µM (active). As for `CCCCc1ccc(O)cc1`, the concentration at half-maximal activity (AC50) is 53.6 µM (active). Turning to `CCCCCCCc1ccc(O)cc1`, the AC50 was 10.1 µM (active). `Nc1ccc(Cl)cc1`: the call was inactive.

Take `Nc1ccc2ccccc2c1`: the compound was classed as inactive. As to `CCC1(c2ccccc2)C(=O)N=C(O)NC1=O` (stereo not drawn), the compound was classed as inactive.

`Cc1cccc(N)c1`: the outcome was inactive.

For the compound `O=c1ssc(Cl)c1Cl`, the AC50 is 53.8 µM (active). On to `CCOP(=S)(OCC)SCSCC`, for which the concentration at half-maximal activity (AC50) is 13.6 µM (active). With `CCC(C)(C)c1ccc(O)cc1`, the AC50 was 28.1 µM (active).

`[N-]=[N+]=[N-]`: the result was inactive. As to `CCCCN(CC)C(=O)SCCC`, the concentration at half-maximal activity (AC50) is 73.1 µM (active).

In the case of `CCOP(=S)(Oc1ccc([N+](=O)[O-])cc1)c1ccccc1` (stereo not drawn), the compound was called inactive. `c1ccc(OP(Oc2ccccc2)Oc2ccccc2)cc1`: the call was inactive.

As to `Cc1ccc(N)cc1N`, the result was inactive.
